Source: PubChem
This is a sample that favours compounds with a hit; in the whole collection about 11% have one here.
HP1b binding inh = inhibitors of HP1-beta chromodomain binding to methylated histone tails | P83916 | AlphaScreen HP1-beta / biotin-H3K9me3 peptide binding | Potency, µM (series often up to 114 µM), hits mostly inhibitors | hit rate 0.56% among 390,000 | AID 540317; further: nearly all actives have a fitted effect of over 70% in size
Target sequence (P83916 whole entry, looked up): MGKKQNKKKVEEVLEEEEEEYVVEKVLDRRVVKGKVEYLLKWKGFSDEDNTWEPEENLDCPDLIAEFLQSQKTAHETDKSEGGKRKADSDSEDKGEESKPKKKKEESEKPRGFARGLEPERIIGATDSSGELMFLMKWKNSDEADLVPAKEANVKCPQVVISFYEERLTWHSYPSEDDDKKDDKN
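HP1-beta protein (50 nM final) preincubated 30 min at room temperature with biotinylated H3(1-18)K9me3 peptide (50 nM) in PBS pH 7.4, 0.01% Tween-20, then compound added for 30 min. AlphaScreen streptavidin donor/nickel chelate acceptor beads (10 ug/mL final), 30 min dark, luminescence read.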
L3MBTL1 block = inhibitors of human L3MBTL1; AlphaScreen L3MBTL1–H3K9me1 peptide binding; Potency, µM (doses to about 57.1 µM), most hits filed as inhibitors; hit rate 0.66% among 230,000; AID 485360; further: nearly all actives have a fitted effect of over 60% in size
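Displacement of a biotinylated histone H3(1-15) peptide monomethylated at Lys9 (75 nM) from L3MBTL1 (50 nM) was measured by AlphaScreen after a 30 min room-temperature compound incubation; cefsulodin titration served as intraplate control.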
BAZ2B block = inhibitors of human BAZ2B bromodomain. Q9UIF8. AlphaScreen BAZ2B-H3K14Ac peptide displacement. Potency, µM (highest dose often 114 µM), hits mostly inhibitors. hit rate 4.4% among 360,000; further: nearly all actives have a fitted effect of over 60% in size
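AlphaScreen displacement of biotin-H3(5-23)K14Ac peptide (50 nM final) from BAZ2B (50 nM final) in PBS pH 7.4, 0.01% Tween-20; complex preformed 30 min RT, then compounds (top 110 uM) 30 min RT, beads 20 min dark.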
G9a block = blocks human histone lysine methyltransferase G9a. Q96KQ7. G9a H3K9 monomethylation, AlphaScreen, 2 h. Potency, µM (highest dose often 102 µM), hits mostly inhibitors. hit rate 8.8% among 350,000. AID 504332; further: nearly all actives have a fitted effect of over 75% in size
Target sequence (Q96KQ7 913-1193 limits assumed): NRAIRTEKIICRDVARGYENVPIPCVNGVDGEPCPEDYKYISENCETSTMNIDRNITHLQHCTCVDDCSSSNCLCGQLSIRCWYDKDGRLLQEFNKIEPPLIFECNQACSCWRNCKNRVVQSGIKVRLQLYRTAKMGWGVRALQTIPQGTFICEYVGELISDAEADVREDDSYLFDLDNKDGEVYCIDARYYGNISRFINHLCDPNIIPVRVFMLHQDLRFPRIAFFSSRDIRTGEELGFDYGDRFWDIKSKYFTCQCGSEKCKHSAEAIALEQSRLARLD
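Chemiluminescent proximity detection of H3K9 monomethylation, read after 10 min bead incubation in the dark. Reaction: 20 nM G9a, 500 nM biotin-H3K9 peptide, 20 uM SAM cofactor, 2 h, room temperature, following 15 min enzyme-compound preincubation.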
PI5P4Ka inh = inhibitors of human PI5P4K alpha; P48426; PI5P4Kalpha enzyme, ADP-Glo luminescence, 60 min; active compounds read low; max response, %; hit rate 1.2% among 330,000; AID 652105; active means max response of -50% or lower; inconclusive means between -30% and -50%; inactive means -30% or higher; further: value at the top dose of about 77 µM
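qHTS, 1536-well: enzyme/substrate mix, compound by pin tool, 5 microM ATP final; RT 60 min; ADP-Glo reagents 1 (45 min) then 2 (30 min); luminescence.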
JMJD2A Tudor inh = inhibitors of human JMJD2A Tudor domain | O75164 | AlphaScreen JMJD2A-Tudor / H3K4me3 peptide binding | Potency, µM (series often up to 114 µM), most hits filed as inhibitors | hit rate 4.4% among 390,000 | AID 504339; further: nearly all actives have a fitted effect of over 50% in size
Numbers stand for hits; – = inactive; ? = inconclusive; · = no result shown; [ ] = dose if it differs, or a comment. Unless noted, the call rests on the fitted dose curve; in most records, active means well fitted inhibition curve with a large enough effect; inconclusive means small, poorly fitted or top-dose-only effect; inactive means no such curve, though single readings can be large or run the other way.

SMILES | HP1b binding inh | L3MBTL1 block | BAZ2B block | G9a block | PI5P4Ka inh | JMJD2A Tudor inh
Cc1cc(C)c(C#N)c(N)n1 | – | · | – | – | – | –
C[C@H](NC(=O)[C@@H]1Cc2ccccc2CN1)C(=O)NCC1CCCO1 (stereo not given in full) | – | · | – | 40µM | – | ?
COc1ccc(N=C2S/C(=C\c3ccc(OCC(=O)O)cc3)C(=O)N2CCc2c[nH]c3ccccc23)cc1 | 18µM | – | 14µM | – | -57 | 8.9µM
COc1ccc(C(=O)CSc2ncn[nH]2)cc1OC | – | – | – | ? | – | 40µM
COc1cccc(-c2nc(SCC(=O)Nc3ccc4c(c3)OCO4)c(-c3ccccc3)[nH]2)c1 | ? | · | ? | 8.9µM | · | ?
Cc1c(C(=O)N2CCC(C)CC2)c(S(=O)(=O)N2CCN(c3cccc(Cl)c3)CC2)c(C)n1C | – | · | ? | –[12.7 µM] | · | ?
Cc1sc2ncn(CC(=O)N3CCN(c4ccccc4)CC3)c(=O)c2c1S(=O)(=O)N1CCN(c2ncccn2)CC1 | – | · | – | – | · | –
Cc1cc(C)c(NC(=O)CCCSc2nnc(N)s2)c(C)c1 | – | – | – | 50µM | – | –
COc1ccc(Nc2nc(-c3c(C)nc4ncccn34)cs2)cc1 | – | ? | ? | 18µM | – | ?
CS(=O)(=O)N1CCc2cc(-c3csc(NCC4CCCO4)n3)ccc21 (stereo not given) | – | – | – | 5.6µM | · | –
CCC(=O)N1CCc2cc(S(=O)(=O)NC(Cc3ccccc3)C(=O)NCc3ccc(F)cc3)ccc21 (stereo not given) | – | · | · | – | · | –
Cc1o[nH]c(=O)c1CCC(N)C(=O)O (stereo not given) | · | · | · | – | · | ·
COc1ccc(C(C2C(=O)CC(C)(C)CC2=O)C2C(=O)CC(C)(C)CC2=O)cc1 | – | – | – | 45µM | – | –
CN(CC(=O)Nc1ccccc1Br)CC(=O)NC(c1ccccc1)c1ccccc1 | – | – | ? | – | – | –
O=C(Nc1ccc(-c2nc3ccccc3o2)c(O)c1)c1cc(-n2cnnc2)ccc1Cl | – | · | – | –[12.7 µM] | · | –
CCN(CCNC(=O)C1CCN(c2nnc(-n3cccc3)s2)CC1)c1ccccc1 | – | – | – | 16µM | – | –
COC(=O)c1ccccc1NC(=O)Cn1c(=O)n(Cc2ccc(C(=O)NCc3ccc4c(c3)OCO4)cc2)c(=O)c2ccccc21 | – | · | – | – | · | –
COc1ccc(C(=O)N2CCC(c3nc(-c4ccc(S(=O)(=O)N5CCCC5)cc4)no3)CC2)cc1 | – | · | – | – | · | –
Cc1ccc(NC(=O)CSc2n[nH]c(-c3ccco3)n2)cc1 | – | – | – | – | – | –
CC(C)(C)C(=O)/C=c1\s/c(=C\c2ccc(-c3ccc([N+](=O)[O-])cc3)o2)c(=O)n1CC(=O)NC(N)=O | – | – | ? | 45µM | ? | –
O=C1NC(=S)S/C1=C\c1coc2ccccc2c1=O | – | – | ? | 50.1µM | -73.0 | ?
Cc1sc(N)nc1-c1ccc(Oc2ccccc2)cc1 | – | – | 50µM | ? | – | ?
COc1ccc(CN2CCN(C(=O)CC(C)C)CC2)cc1 | ? | – | ? | · | – | 7.94µM
Cc1ccc(NCc2ccc(O)c3ncccc23)cc1C | – | – | – | – | – | ?
O=C(/C=C/c1ccccc1[N+](=O)[O-])N1CCN(c2ccccc2F)CC1 | – | – | ? | 56µM | – | –
SMILES | HP1b binding inh | L3MBTL1 block | BAZ2B block | G9a block | PI5P4Ka inh | JMJD2A Tudor inh
C=CCn1c(-c2ccc(OC)c(OC)c2)cs/c1=N\c1ccccn1 | ? | – | ? | 3.5µM | – | –[11.4 µM]
Cc1ccc(CCNC(=O)C2CCN(S(=O)(=O)c3ccc4c(ccn4C)c3)CC2)cc1 | – | · | – | – | · | –
CCOc1cc(C(=S)N2CCOCC2)cc(Br)c1OS(=O)(=O)c1ccccc1 | – | – | – | 28.2µM | – | –
Cc1ccc(NC2=NCC(=O)N2Cc2cccs2)cc1C | – | – | 79µM | – | – | –
N#Cc1ccccc1NC(=O)C(=O)NCC(c1cccnc1)N1CCc2ccccc21 (stereo not given) | – | · | – | – | · | –
CS(=O)(=O)N1CCC2(CC1)CN(C(c1ccccc1)c1ccccc1)C2 | · | · | · | –[12.7 µM] | · | ·
CCN(C(=O)c1coc(=O)c(Br)c1)c1ccc2c(c1)OCO2 | – | ? | 50.1µM | 20µM | · | 50.1µM
O=C(CSc1cccc(C(F)(F)F)c1)NC(=O)NCc1ccco1 | – | – | 50µM | – | · | 79µM
COc1cc(NC(=O)CCc2nc(-c3cccs3)no2)cc(OC)c1OC | – | – | – | – | – | –
Cc1cc(CN2CCCC(CNC(=O)c3ccc(F)cc3)C2)cc(C)c1O (stereo not given) | – | – | – | 79.4µM | – | –
Brc1cccc(OCCCCn2cncn2)c1 | ? | – | 50.1µM | 25.1µM | – | 25.1µM
COc1ccc(NC(=O)C2CCCN(S(=O)(=O)c3cccnc3)C2)c(OC)c1 (stereo not given) | – | · | – | – | – | –
Cc1ccc(NC(=O)C2CCCN(C(=O)c3cnn(-c4ccc(F)cc4)c3-n3cccc3)C2)c(Cl)c1 (stereo not given) | – | · | – | – | · | –
Cc1cccc(C)c1OCC(=O)N[C@@H](Cc1ccccc1)[C@@H](O)C[C@H](Cc1ccccc1)NC(=O)[C@H](C(C)C)N1CCCNC1=O | · | · | · | –[12.7 µM] | · | ·
